IL-1B inflam inh – blocks inflammasome-driven IL-1 beta release; THP-1 LPS/ATP IL-1B secretion, AlphaLISA, 16 h; hits give low values; activity change, % at 57.5 µM; actives 4.7% (n = 360,000); in the data active = activity change below about -50%; inconclusive = mostly about -30% to -49%; also: % is scaled to controls: 0 for no effect and ±100 for the full control effect
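Secreted IL-1B measured by AlphaLISA bead assay after 16 h compound exposure of THP-1 cells; compounds (final up to 57.5 uM) added 1 h before LPS (250 ng/mL) and ATP (1.25 mM) stimulation; lower signal means less secretion.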
DT40 TDP1 CPT – growth inhibition of DT40 Tdp1-/-;hTDP1 cells with camptothecin (screen for TDP1 inhibitors) | chicken DT40 Tdp1-/-;hTDP1 cells + 20 nM CPT, ATP luminescence, 48 h | Potency, µM (titrated, usually from 46.2 µM), inactives show at the top dose activity change, negative = growth inhibition, actives largely listed as inhibitors | actives 12% (n = 420,000) | AID 686979; also: potency is read from the fitted curve at half-maximal effect; % is scaled to controls: 0 for no effect and ±100 for the full control effect; nearly all actives have a fitted effect of over 55% in size
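Chicken DT40 Tdp1-/- cells complemented with human TDP1, 400 cells/well, exposed to compounds plus 20 nM camptothecin for at least 48 h at 37 C; viability read as ATP content by CellTiter-Glo luminescence.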
BCR signal inh – chronic active BCR signaling inhibition; AID 493014; actives 0.05% (n = 340,000); ABC-DLBCL IkBa-CBG/CBR reporter, luminescence ratio, 4 h; Potency, µM (titrated, usually from 46.1 µM), without a hit: at the highest dose activity change, negative = inhibition, usual class: inhibitors; active = well fitted inhibition curve with a large enough effect in the signal ratio, with a control signal flat, not every such curve was filed as active; inconclusive = small, poorly fitted or top-dose-only effect, or effect the other way, or a change in a side signal; the % refers to the signal ratio;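 also: potency is read from the fitted curve at half-maximal effect; plate controls were basal doxycycline-induced cells for no effect and cells given 10 µM MG132 for full effect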
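TMD8 ABC-DLBCL cells carrying doxycycline-inducible green luciferase fused to IkappaBalpha plus unfused red luciferase were exposed to compounds (up to 46 uM) for 4 hrs at 37C. Activity came from the overlap-corrected green/red luminescence ratio.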
MCF10A rerep – DNA re-replication induction in MCF 10a cells; MCF 10A DNA re-replication, Hoechst nuclear intensity, 48 h; Potency, µM (series often up to 46.1 µM), inactives show top-dose activity, positive = re-replication, most hits filed as activators; actives 2.9% (n = 350,000); AID 624296; also: potency is read from the fitted curve at half-maximal effect; % of control where 0% means no effect; nearly all actives have a fitted effect of over 50% in size
TDP1 cell noCPT – qHTS for Inhibitors of human tyrosyl-DNA phosphodiesterase 1 (TDP1): qHTS in cells in absence of CPT | DT40 Tdp1-/- hTDP1 cells, no CPT, ATP luminescence, 48 h | actives 15% (n = 420,000) | Potency, µM (top dose mostly 46.2 µM), inactives show at the top dose activity change, negative = growth inhibition, most hits filed as inhibitors | AID 686978, 2013; also: potency is read from the fitted curve at half-maximal effect; % is scaled to controls: 0 for no effect and ±100 for the full control effect; nearly all actives have a fitted effect of over 55% in size
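Cells were dispensed at 400 per well, compounds added by pin tool, plates incubated ≥48 hr at 37 °C, then CellTiter-Glo added for 30 min at room temperature before luminescence reading. Line: DT40 Tdp1-/- complemented with hTDP1; camptothecin omitted.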
SW480 rerep – induces DNA re-replication in SW480 colon adenocarcinoma cells; SW480 DNA re-replication, Hoechst DNA content imaging, 48 h; Potency, µM (titrated, usually from 46.1 µM), inactives show top-dose re-replication activation, most hits filed as activators; actives 1.8% (n = 340,000); also: potency is read from the fitted curve at half-maximal effect; % of control where 0% means no effect; nearly all actives have a fitted effect of over 55% in size
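Image-based DNA-content assay: after two days of treatment, nuclei were labelled with the DNA dye Hoechst and imaged, and hits were compounds raising the count of nuclei showing high fluorescence intensity.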
* hit, by the source's call; [ ] = dose if it differs, or a comment. Only some compounds are listed: those with a hit (about 19% of all), similar ones and a draw of the others. Unless noted, calls follow the shape of the dose curve; as a rule, active = well fitted curve in the direction sought with a large enough effect; inconclusive = small, poorly fitted or top-dose-only effect, or another doubt; inactive = no such curve, though single readings can be large; an effect the other way counts as inactive or inconclusive.

`CC1CCc2c(sc3nnn(CC(=O)Nc4cccc(C(F)(F)F)c4)c(=O)c23)C1` (centres undefined) gave DT40 TDP1 CPT inconclusive and TDP1 cell noCPT 21µM*.
For Cc1cc(C)nc(S/C=C/C(=O)c2ccccc2F)n1 the results were IL-1B inflam inh inconclusive, DT40 TDP1 CPT 2.1µM*, BCR signal inh inconclusive, MCF10A rerep 2.6µM*, TDP1 cell noCPT 3.7µM* and SW480 rerep -4%.
`CN1CCN(c2ccc(Nc3ccnc4cc(Cl)ccc34)cc2)CC1` gave IL-1B inflam inh -90*, DT40 TDP1 CPT 4.6µM*, BCR signal inh inconclusive, MCF10A rerep -4%, TDP1 cell noCPT 5.8µM* and SW480 rerep inconclusive.
For C/C=C/c1ccc(OCCCCOc2c(OC)cccc2OC)c(OC)c1 the results were IL-1B inflam inh 11, DT40 TDP1 CPT inconclusive, BCR signal inh inconclusive, MCF10A rerep 8%, TDP1 cell noCPT inconclusive and SW480 rerep -3%.
Screening Cc1ccc(-c2nn(CC(=O)NC3CCCC3)c3c2cnc2ccccc23)cc1 returned DT40 TDP1 CPT -29% and TDP1 cell noCPT -10%.
Cc1ccc(Cl)cc1-n1nnc(-c2nc(-c3ccc4c(c3)OCO4)no2)c1C was read as DT40 TDP1 CPT inconclusive and TDP1 cell noCPT 21µM*.
For COc1ccc(CNC(=O)COC(=O)c2c(-c3c(F)cccc3Cl)noc2C)cc1OC the results were IL-1B inflam inh -8, DT40 TDP1 CPT inconclusive, BCR signal inh -12%, MCF10A rerep -7%, TDP1 cell noCPT inconclusive and SW480 rerep -3%.
`COCC(=O)Nc1ccc2c(c1)OCC(=O)N2Cc1ccccc1F` gave IL-1B inflam inh 38, DT40 TDP1 CPT -8%, BCR signal inh inconclusive, MCF10A rerep 4%, TDP1 cell noCPT 4% and SW480 rerep 5%.
For Cc1ccc(S(=O)(=O)N2CC(O)C[C@H]2C(=O)OCC(=O)N2CCN(c3ccc(F)cc3)CC2)cc1C (some centres undefined) the results were IL-1B inflam inh 14, DT40 TDP1 CPT 10µM*, MCF10A rerep 6%, TDP1 cell noCPT 4.1µM* and SW480 rerep -25%.
Screening COc1ccccc1NC(=O)c1oc2ccccc2c1NC(=O)COc1cccc(C)c1 returned DT40 TDP1 CPT -9% and TDP1 cell noCPT 1%.
COc1ccc(OC)c(-c2cc(C(=O)Nc3c(C)nn(Cc4ccccc4C)c3C)no2)c1 was read as IL-1B inflam inh inconclusive, DT40 TDP1 CPT 10µM*, BCR signal inh inconclusive, MCF10A rerep -13%, TDP1 cell noCPT 10µM* and SW480 rerep 8%.
Screening O=C(c1cccc(F)c1)N1CCC2(CCCN(c3ccccc3)C2)CC1 returned DT40 TDP1 CPT -1% and TDP1 cell noCPT inconclusive.
Nc1cc2c3c(cccc3c1)C(=O)N(CCN1CCCC1)C2=O was read as IL-1B inflam inh -99*, DT40 TDP1 CPT 0.73µM*, BCR signal inh inconclusive, MCF10A rerep inconclusive, TDP1 cell noCPT 1.2µM* and SW480 rerep 15µM*.
For CCc1cccc(NC(=O)CNS(=O)(=O)c2ccc3nc(C)sc3c2)c1 the results were DT40 TDP1 CPT -6% and TDP1 cell noCPT -29%.
Screening O=S(=O)(c1cccc(NC(=S)Nc2ccc(Br)cc2Cl)c1)N1CCOCC1 returned IL-1B inflam inh 27, DT40 TDP1 CPT 16µM*, BCR signal inh -3%, MCF10A rerep -1%, TDP1 cell noCPT 29µM* and SW480 rerep 1%[9.22 µM].
O=C(NCCC(F)(F)F)C1Cc2c(-c3cccc(F)c3)ccnc2O1 (centres undefined) was read as IL-1B inflam inh -9, DT40 TDP1 CPT -17% and TDP1 cell noCPT -19%.
Screening Cc1ccnc(Nc2nc(-c3ccccc3)cs2)c1 returned IL-1B inflam inh -6, DT40 TDP1 CPT inconclusive, BCR signal inh inconclusive, MCF10A rerep 13%, TDP1 cell noCPT inconclusive and SW480 rerep 11%.
CC(=O)c1cccc(NC(=O)c2cc(S(=O)(=O)N3CCCCC3)ccc2N2CCOCC2)c1 was read as IL-1B inflam inh 8, DT40 TDP1 CPT inconclusive and TDP1 cell noCPT inconclusive.
Screening COc1nc(Nc2ccccc2F)nc(OC)n1 returned IL-1B inflam inh -7, DT40 TDP1 CPT -7%, BCR signal inh -7%, MCF10A rerep -8%, TDP1 cell noCPT 4% and SW480 rerep inconclusive.
Screening OC[C@@H](O)[C@@H](O[C@H]1O[C@H](CO)[C@@H](O)[C@H](O)[C@H]1O)[C@H](O)[C@@H](O)CO returned IL-1B inflam inh -10, DT40 TDP1 CPT 0%, BCR signal inh 8%, MCF10A rerep 11%, TDP1 cell noCPT 4% and SW480 rerep -24%.
For CCOC(=O)CSC1=C(C#N)C(=O)NC(c2ccc(OC)c(OC)c2)S1 (centres undefined) the results were IL-1B inflam inh -2, DT40 TDP1 CPT 16µM*, BCR signal inh -17%, MCF10A rerep 6%, TDP1 cell noCPT 12µM* and SW480 rerep -2%.
Screening Cc1cc(C)c(C)c(S(=O)(=O)N2CCC(C(=O)NC3=NCCS3)CC2)c1C returned IL-1B inflam inh -23, DT40 TDP1 CPT -2%, BCR signal inh 1%, MCF10A rerep 14%, TDP1 cell noCPT -26% and SW480 rerep -6%.
For COc1ccc(-c2ccc3c(c2)S(=O)(=O)c2cccc(C(=O)N4CCN(c5c(Cl)cncc5Cl)CC4)c2C3=O)cc1OC the results were IL-1B inflam inh -11, DT40 TDP1 CPT 5.8µM*, BCR signal inh 4%, MCF10A rerep inconclusive, TDP1 cell noCPT 5.2µM* and SW480 rerep inconclusive.
`Cc1ccccc1CN1CCN(c2ccc(S(=O)(=O)N3CCCC3)cn2)CC1` gave IL-1B inflam inh -1, DT40 TDP1 CPT inconclusive, BCR signal inh -1%, MCF10A rerep inconclusive, TDP1 cell noCPT inconclusive and SW480 rerep 5%.
For Cc1cc(=O)oc2cc(OCC(=O)Nc3c(Cl)cccc3C(F)(F)F)ccc12 the results were IL-1B inflam inh -11, DT40 TDP1 CPT inconclusive, BCR signal inh inconclusive, MCF10A rerep inconclusive, TDP1 cell noCPT 13µM* and SW480 rerep 0%.
Screening C[C@H]1CN([C@@H](C)CO)C(=O)c2cc(Br)cnc2O[C@@H]1CN(C)S(C)(=O)=O returned IL-1B inflam inh 10, DT40 TDP1 CPT 7% and TDP1 cell noCPT inconclusive.
`CC(=O)Nc1nc(-c2ccc(Cl)cc2)ns1` gave IL-1B inflam inh 0, DT40 TDP1 CPT inconclusive, BCR signal inh 4%, MCF10A rerep inconclusive, TDP1 cell noCPT inconclusive and SW480 rerep -264%.
For Cc1nc2sccn2c(=O)c1S(=O)(=O)NCC1CCN(Cc2ccccc2Cl)CC1 the results were IL-1B inflam inh -7, DT40 TDP1 CPT -14%, BCR signal inh -1%, MCF10A rerep 4%, TDP1 cell noCPT 10% and SW480 rerep -6%.

From PubChem BioAssay
